{"source": "the supplement of paper PMC12350171", "note": "Counter-ions that a name gives are not always drawn. Unmarked numbers belong to inactive results.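 The calls were made as follows: active = AUC significantly below DMSO controls by Student t-fit with adjusted P under 0.01; inactive = not significantly reduced.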", "data": [{"system": "Haemophilus parainfluenzae", "assay": "growth AUC normalised to DMSO control (fraction of control); higher = less growth inhibition, active = hit call of the paper", "conditions": "20 µM", "procedure,_shortened": "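Hemin and NAD were added to the medium for Haemophilus parainfluenzae. All pathogens, after two anaerobic passages, were inoculated at a starting OD578 of 0.01 into pre-reduced mGAM plates with 20 μM compound and 1% DMSO under breathable seals, and OD578 was read hourly for 24 h in three biological replicates. AUC of each growth curve was obtained with the trapezoidal rule up to the exponential-to-stationary transition and normalised to DMSO controls from the same plate.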", "values": [{"smiles": "COc1ccc2c3c1O[C@H]1C[C@@H](O)C=C[C@@]31CCN(C)C2", "note": "[Galanthamine hydrobromide]", "growth AUC normalised to DMSO control": 0.988}, {"smiles": "CCOC(=O)[C@H](CCc1ccccc1)N[C@@H](C)C(=O)N1Cc2ccccc2C[C@H]1C(=O)O", "note": "[Quinapril hydrochloride]", "growth AUC normalised to DMSO control": 0.952}, {"smiles": "Cc1cc(C)nc(NS(=O)(=O)c2ccc(N)cc2)n1", "note": "[Sulfamethazine sodium salt]", "growth AUC normalised to DMSO control": 0.999}, {"smiles": "CN(Cc1cc(Br)cc(Br)c1N)C1CCCCC1", "note": "[Bromhexine hydrochloride]", "growth AUC normalised to DMSO control": 1.04}, {"smiles": "CCN(CC)CCCC(C)Nc1c2ccc(Cl)cc2nc2ccc(OC)cc12", "note": "(configuration not stated) [Quinacrine dihydrochloride hydrate]", "growth AUC normalised to DMSO control": 0.879}, {"smiles": "CC(C)(C)C(=O)OCOC(=O)[C@@H]1N2C(=O)[C@@H](/N=C/N3CCCCCC3)[C@H]2SC1(C)C", "note": "[Pivmecillinam hydrochloride]", "growth AUC normalised to DMSO control": 0.825}, {"smiles": "CCCOc1ccccc1-c1nc2[nH]nnc2c(=O)[nH]1", "note": "[Zaprinast]", "growth AUC normalised to DMSO control": 1.01}, {"smiles": "CC(C)NC[C@H](O)COc1cccc2ccccc12", "note": "[(S)-(-)-Propranolol hydrochloride]", "growth AUC normalised to DMSO control": 1.03}, {"smiles": "NS(=O)(=O)c1cc(C2(O)NC(=O)c3ccccc32)ccc1Cl", "note": "(configuration not stated) [Chlorthalidone]", "growth AUC normalised to DMSO control": 1.01}, {"smiles": "CCCCOC(=O)c1ccc(O)cc1", "note": "[Butylparaben]", "growth AUC normalised to DMSO control": 0.97}, {"smiles": "CNCCC(Oc1ccccc1OC)c1ccccc1", "note": "(configuration not stated) [Nisoxetine hydrochloride]", "growth AUC normalised to DMSO control": 1.02}, {"smiles": "COc1ccc(-c2cc(=S)ss2)cc1", "note": "[Anethole-trithione]", "growth AUC normalised to DMSO control": 1.05}, {"smiles": "CN1CCc2c(c3ccccc3n2Cc2ccccc2)C1", "note": "[Mebhydroline 1,5-naphtalenedisulfonate]", "growth AUC normalised to DMSO control": 0.932}, {"smiles": "CC(C)(C)C(=O)OCOC(=O)[C@@H]1N2C(=O)[C@@H](NC(=O)[C@H](N)c3ccccc3)[C@H]2SC1(C)C", "note": "[Pivampicillin]", "growth AUC normalised to DMSO control": 0.942}, {"smiles": "CC(C)NC[C@@H](O)COc1ccc(CC(N)=O)cc1", "note": "[(R,+) Atenolol]", "growth AUC normalised to DMSO control": 0.98}, {"smiles": "CCOc1ccc2c(c1)C(C)=CC(C)(C)N2", "note": "[Ethoxyquin]", "growth AUC normalised to DMSO control": 0.94}, {"smiles": "COC(=O)C1=C(C)NC(C)=C(C(=O)OCC(C)C)C1c1ccccc1[N+](=O)[O-]", "note": "(configuration not stated) [Nisoldipine]", "growth AUC normalised to DMSO control": 0.996}, {"smiles": "COC(=O)C1=C(C)NC(C)=C(C(=O)OC)C1c1ccccc1[N+](=O)[O-]", "note": "[Nifedipine]", "growth AUC normalised to DMSO control": 0.998}, {"smiles": "Cn1c(=O)c2c(ncn2CCO)n(C)c1=O", "note": "[Etofylline]", "growth AUC normalised to DMSO control": 1.02}, {"smiles": "N#Cc1ccc(C(c2ccc(C#N)cc2)n2cncn2)cc1", "note": "[Letrozole]", "growth AUC normalised to DMSO control": 1.01}, {"smiles": "CC(C)(C)NC[C@H](O)COc1ccccc1C1CCCC1", "note": "[Penbutolol sulfate]", "growth AUC normalised to DMSO control": 1.02}, {"smiles": "CCOC1O[C@H]([C@@H](COCc2ccccc2)OCc2ccccc2)[C@H](OCc2ccccc2)[C@H]1O", "note": "(some centres not stated) [Tribenoside]", "growth AUC normalised to DMSO control": 0.941}, {"smiles": "NC(=O)c1cc[n+](CC2=C(C(=O)[O-])N3C(=O)[C@@H](NC(=O)[C@@H](c4ccccc4)S(=O)(=O)O)[C@H]3SC2)cc1", "note": "[Cefsulodin sodium salt]", "growth AUC normalised to DMSO control": 0.912}, {"smiles": "COCCOC(=O)C1=C(C)NC(C)=C(C(=O)OC/C=C/c2ccccc2)C1c1cccc([N+](=O)[O-])c1", "note": "(configuration not stated) [Cilnidipine]", "growth AUC normalised to DMSO control": 1}, {"smiles": "CCC(Cc1c(I)cc(I)c(N)c1I)C(=O)O", "note": "(configuration not stated) [Iopanoic acid]", "growth AUC normalised to DMSO control": 0.971}, {"smiles": "S=c1[nH]cnc2nc[nH]c12", "note": "[Mercaptopurine]", "growth AUC normalised to DMSO control": 0.997}, {"smiles": "O=C(O)c1ccccc1C(=O)Nc1ccc(S(=O)(=O)Nc2nccs2)cc1", "note": "[Phthalylsulfathiazole]", "growth AUC normalised to DMSO control": 1}]}]}
